Compound activity: PubChem, National Center for Advancing Translational Sciences (NCATS)
An excerpt weighted towards active compounds, which were near 3.3% of everything screened.
BRCT PPI red – disrupts BRCA1 BRCT binding to phosphoprotein, red fluorophore readout; P38398; BRCT-phosphopeptide binding, red fluorescence polarization; Potency, µM (doses to about 76.9 µM), for inactives: top-dose activity change, negative = inhibition, most hits filed as inhibitors; 75,000 compounds, 0.03% hits; AID 892; also: % is scaled to controls: 0 for no effect and ±100 for the full control effect
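Rhodamine-labelled pBACH1 10-mer (100 nM) bound to BRCT domain (100 nM) at pH 7.3; compounds incubated 12 min room temperature, polarization read. Free peptide defines full inhibition; unlabelled decapeptide titrated as control.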
TSHR ag – TSH receptor (human) agonism | P16473 | HEK293-CNG-TSHR cells (CNG channel as cAMP sensor), membrane potential dye, cAMP | Potency, µM (top dose mostly 57.1 µM), for inactives: at the top dose activation, most hits filed as activators | 73,000 compounds, 0.48% hits | AID 926; active = well fitted activation curve with a large enough effect in the main read-out, with a control signal flat, not every such curve was filed as active; inconclusive = small, poorly fitted or top-dose-only effect, or a change in a side signal; inactive = no such curve, though single readings can be large or run the other way; % of control where 0% means no effect;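 also: the control signal comes from parental cells without the receptor; potency is read from the fitted curve at half-maximal effect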
Target sequence (P16473 whole entry, looked up): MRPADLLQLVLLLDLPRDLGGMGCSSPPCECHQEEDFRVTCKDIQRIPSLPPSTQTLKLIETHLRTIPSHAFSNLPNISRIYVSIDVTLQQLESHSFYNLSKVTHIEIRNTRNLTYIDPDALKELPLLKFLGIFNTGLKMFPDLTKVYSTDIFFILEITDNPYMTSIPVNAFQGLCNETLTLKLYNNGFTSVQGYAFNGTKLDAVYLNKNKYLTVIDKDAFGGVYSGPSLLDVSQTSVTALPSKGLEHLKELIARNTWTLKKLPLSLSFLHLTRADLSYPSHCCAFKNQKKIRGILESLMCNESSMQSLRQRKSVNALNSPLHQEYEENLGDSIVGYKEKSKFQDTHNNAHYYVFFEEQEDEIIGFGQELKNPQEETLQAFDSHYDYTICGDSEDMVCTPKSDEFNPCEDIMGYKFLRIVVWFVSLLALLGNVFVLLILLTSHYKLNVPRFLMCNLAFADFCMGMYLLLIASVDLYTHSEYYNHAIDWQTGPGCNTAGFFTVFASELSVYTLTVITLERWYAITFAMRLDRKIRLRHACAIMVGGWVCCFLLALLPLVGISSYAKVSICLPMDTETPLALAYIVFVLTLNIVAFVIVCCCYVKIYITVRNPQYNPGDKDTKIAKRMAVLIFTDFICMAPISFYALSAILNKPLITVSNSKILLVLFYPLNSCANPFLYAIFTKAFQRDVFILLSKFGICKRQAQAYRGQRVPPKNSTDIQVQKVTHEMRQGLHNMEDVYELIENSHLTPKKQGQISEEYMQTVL
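cAMP rise detected as CNG-channel membrane depolarization by fluorescent dye (emission 590 nm), 30 min after compound, following 60 min dye loading containing 100 uM RO 20-1724 at room temperature. Cells: TSHR/CNG HEK 293, with parental CNG HEK 293 as control.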
BRCT PPI green – blocks human BRCA1 BRCT binding to phosphopeptide, green readout; P38398; BRCA1 BRCT-phosphopeptide binding, green fluorescence polarization; Potency, µM (titrated, usually from 76.9 µM), inactives show at the top dose activity change, negative = inhibition, most hits filed as inhibitors; 75,000 compounds, 0.05% hits; AID 875;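 also: potency is read from the fitted curve at half-maximal effect; plate controls were peptide without protein for full effect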
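Compounds were incubated for 12 min at room temperature with a complex of 100 nM fluorescein-tagged pBACH1 decapeptide and 250 nM His-tagged BRCT protein. Buffer was phosphate pH 7.3 with EDTA, DTT and Tween 20. Disruption of binding lowers the polarization signal.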
Hsp90 Hop PPI – changes Hsp90-Hop TPR2A binding signal, up or down; Potency, µM (top dose mostly 57 µM), inactives show top-dose activity change, negative = inhibition; 71,000 compounds, 0.44% hits; AlphaScreen TPR2A-His6 binding biotin-Hsp90 C-terminal peptide; AID 595; active = well fitted curve in either direction with a large enough effect; inconclusive = small, poorly fitted or top-dose-only effect, or another doubt; also: potency is read from the fitted curve at half-maximal effect; % is scaled to controls: 0 for no effect and ±100 for the full control effect
HEK293 cAMP cs – raises cAMP in parental HEK293 cells, TSHR agonist counter-screen; Potency, µM (doses to about 57.1 µM), for inactives: at the highest dose activation, usual class: activators; 73,000 compounds, 2.5% hits; parental HEK293 CNG cAMP sensor, membrane potential fluorescence; also: potency is read from the fitted curve at half-maximal effect; % of control where 0% means no effect; nearly all actives have a fitted effect of over 55% in size
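Parental HEK 293 cells stably expressing a modified CNG channel (no TSHR) report cAMP rise as membrane depolarization. Membrane potential dye with 100 uM RO 20-1724 was loaded for 60 min at room temperature, then compound added for 30 min; fluorescence read at 590 nm.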
YjeE inh – YjeE (TsaE) inhibition, E. coli; P0AF67; purified YjeE enzyme, qHTS inhibition assay; Potency, µM; 71,000 compounds, 0.05% hits; AID 605
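Purified YjeE (10 uM) with BODIPY Texas Red-labeled ADP probe (2 uM); compounds pin-transferred, 15 min at room temperature. Binding inhibition read as decreased fluorescence polarization; ADP titration as control.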
Numbers without * were called inactive; i = inactive; ? = inconclusive; · = no result given; [ ] = remark or other dose. Unless noted, calls follow the shape of the dose curve; as a rule, active = well fitted curve in the direction sought with a large enough effect; inconclusive = small, poorly fitted or top-dose-only effect, or another doubt; inactive = no such curve, though single readings can be large; an effect the other way counts as inactive or inconclusive.

SMILES | BRCT PPI red | TSHR ag | BRCT PPI green | Hsp90 Hop PPI | HEK293 cAMP cs | YjeE inh
C[C@@H]1O[C@@H](OC[C@@H]2O[C@@H](Oc3c(-c4ccc(O)c(O)c4)oc4cc(O)cc(O)c4c3=O)[C@H](O)[C@H](O)[C@@H]2O)[C@H](O)[C@H](O)[C@@H]1O | · | -2.3% | · | 1.1% | -0.2% | i
CCCn1cnc2c(c1=O)c1nc3ccccc3nc1n2CCC1=CCCCC1 | -0.5% | · | -6.3% | -0.4% | 18.9% | i
N[C@@H](C(=O)O)[C@@H]1C[C@H]1C(=O)O | · | 6.5% | · | -3.6% | 6.4% | i
O=C(CSc1nc2c(cnn2-c2ccc(F)cc2)c(=O)[nH]1)N1CCCc2ccccc21 | -0.9% | ? | 0.6% | -3.6% | 25.1µM* | i
CN1CCc2c(cc(O)c(O)c2Cl)[C@H](c2cccc(Cl)c2)C1 | -2.8% | ? | -1.7% | 12.6µM* | ? | i
CCCC(c1nnnn1Cc1ccco1)N1CCN(C2CCCC2)CC1 (configuration not stated) | -2.3% | ? | -0.8% | -2.5% | 15.8µM* | i
O=C(O)c1ccc(NS(=O)(=O)c2cccc3ccccc23)cc1 | 2.1% | ? | -1.0% | · | ? | ·
CC1(C)[C@@H](O)CC[C@@]2(C)[C@H]1CC[C@]1(C)[C@H]2C(=O)C=C2[C@@H]3C[C@@](C)(C(=O)O)CC[C@]3(C)CC[C@@]21C | · | ? | · | -5.4% | ? | i
COc1cccc(-c2nc(NCc3cccnc3)c3ccccc3n2)c1 | -2.3% | 31.6µM* | 1.2% | 0.9% | 11.0% | i
Nc1nc(SCC(=O)N2CCCc3ccccc32)[nH]c(=O)c1-c1ccccc1 | 0.9% | · | 0.1% | 0.4% | 24.2% | i
COc1cccc(-c2nc(CS(=O)(=O)CC(=O)NCc3ccccc3OC)c(C)o2)c1 | -0.4% | ? | 2.2% | -2.0% | ? | i
Cc1ccc2cc(CN(Cc3ccco3)C(=O)C3CCCCC3)c(=O)[nH]c2c1C | -0.5% | ? | -0.5% | 6.9% | 20µM* | i
Cc1onc(-c2ccccc2Cl)c1C(=O)Nc1ccc(OCC(=O)N2CCOCC2)cc1 | 0.7% | ? | -0.4% | 1.7%[11 µM] | 3.98µM* | i
N[C@H](CS(=O)O)C(=O)O | · | ? | · | -2.4% | ? | i
CCCCNc1cc(C)nc(NCc2ccccc2)n1 | -0.1% | ? | 0.5% | -3.9% | 6.31µM* | i
N#CCCn1c(=O)c(-c2ccccc2)nc2cnc(Oc3ccccc3)nc21 | -0.2% | -2.6% | -1.5% | -5.7% | 11.5%[2.29 µM] | i
c1cnc2c(c1)ccc1cccnc12 | -1.5% | ? | -2.1% | 0.631µM* | -3.4%[11.4 µM] | i
CC1CCc2c(nc3ncnn3c2N2CCN(c3ccccc3F)CC2)C1 (configuration not stated) | 0.3% | ? | -1.3% | -1.7% | ? | i
CCOC(=O)C(=O)C1(C(=O)OCC)Oc2cc(OC)cc(OC)c2C(=O)C1c1ccccc1 (configuration not stated) | 0.1% | · | -0.7% | · | · | ·
Cc1cc(C)n(Cc2ccccc2Cl)n1 | 0.5% | -2.8% | -1.2% | -0.5% | 0.9% | i
CCn1c(CSc2nc3ccccc3s2)nc2ccccc21 | -0.8% | ? | 3.1% | 5.6%[11 µM] | 3.98µM* | i
COC1C=CC23c4cc5c(cc4CN(CC2O)C3C1)OCO5 (configuration not stated) | -3.3% | · | -1.0%[3.08 µM] | · | · | ·
CCCOc1nc2c(c(=O)n(C)c(=O)n2C)n1Cc1cccc2ccccc12 | 1.6% | ? | 0.5% | -6.9% | 31.6µM* | i
